According to PubChem BioAssay (EPA / NIEHS):
Records with an inconclusive call do not appear. Active and inactive are the calls of the source. The calls were made as follows, unless noted: active = hit-call score of the fitted dose curve at least 0.9, where 1 is the maximum; inactive = score below 0.9.

Experiments:
[1] = CCTE_Shafer_MEA_acute_spike_number: CCTE's Neural Acute Assay for Total Number of Spikes, Shafer Lab (AID 2284008);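 also: curve fitted for decrease in spike count so AC50 reflects inhibitors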
In short: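 Rat primary cortical neurons on 48-well MEA plates, DIV 13 or 15, at 37 C. 40 min baseline then 40 min with compound (0.03-40 uM); spikes detected at 8x rms noise, expressed as percent change from baseline.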

[2] = CCTE_Shafer_MEA_acute_firing_rate_mean: CCTE's Neural Acute Assay for Mean Firing Rate, Shafer Lab (AID 2284009);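 also: analyzed for loss of signal so actives lower firing rate relative to DMSO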
In short: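 Spontaneous spiking of primary rat cortical networks, DIV 13/15, 37 C. Compound 0.03-40 uM, n ≥3 wells; 40 min baseline vs 40 min treated. Endpoint fitted in loss-of-signal direction against DMSO.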

[3] = CCTE_Shafer_MEA_acute_burst_number: CCTE's Neural Acute Assay for Single-Electrode Bursts, Shafer Lab (AID 2284013)
In short: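 Burst totals were derived with adaptive spike detection (8x rms threshold) on filtered signals from rat cortical cultures; change relative to pre-treatment baseline after 40-min compound exposure (0.03-40 uM) was fitted in the negative direction against DMSO.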

[4] = CCTE_Shafer_MEA_acute_burst_duration_mean: CCTE's Neural Acute Assay for Mean Burst Duration, Shafer Lab (AID 2284014);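 also: hits are decreases in mean burst duration relative to DMSO controls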
In short: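 Acute exposure of mature rat cortical networks (DIV 13 or 15) grown on microelectrode arrays to 0.03-40 uM compound. Mean burst duration compared with the 40-min pre-dose baseline over a 40-min post-dose recording at 37 C.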

[5] = CCTE_Shafer_MEA_acute_per_burst_spike_number_mean: CCTE's Neural Acute Assay for Average Number of Spikes Per Burst, Shafer Lab (AID 2284015);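 also: hits are decreases in mean spikes per burst versus baseline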
In short: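 Percent change in mean spikes per single-electrode burst is compared between a 40 min baseline and a 40 min recording with compound (0.03-40 uM). Cultures were rat cortical neurons on MEA plates at DIV 13 or 15, recorded at 37 C, with DMSO as the negative control.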

[6] = CCTE_Shafer_MEA_acute_interburst_interval_mean: CCTE's Neural Acute Assay for Mean Interburst Interval, Shafer Lab (AID 2284016);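 also: percent change of mean interburst interval versus each well's own pre-dose baseline; curves fitted for decrease in interburst interval relative to DMSO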
In short: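 Percent change in mean single-electrode interburst interval was calculated per well from 40 min recordings before and after compound (0.03-40 uM). Recordings were made at 37 C on rat cortical cultures at DIV 13 or 15, with spikes detected at 8x rms threshold.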

[7] = CCTE_Shafer_MEA_acute_burst_percentage_mean: CCTE's Neural Acute Assay for Percentage of Spikes in a Burst, Shafer Lab (AID 2284017);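 also: curve fitted for loss of signal so potency reflects decreased burst percentage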
In short: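 Well-level mean burst percentage from a 40-min recording after compound (0.03-40 uM) expressed as percent change from a 40-min baseline at 37C. Cultures: primary rat cortical neurons on MEA, dosed on DIV 13 or 15; fitted downward relative to DMSO.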

[8] = CCTE_Shafer_MEA_acute_per_network_burst_spike_number_std: CCTE's Neural Acute Assay for Standard Deviation of Number of Spikes in a Network Burst, Shafer Lab (AID 2284020);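 also: fitted for decrease in spike-number SD versus DMSO so actives lower it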
In short: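 Acute MEA exposure, rat cortical neurons, 0.03-40 uM. Per-well % change versus own baseline; DMSO as negative control.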

[9] = CCTE_Shafer_MEA_acute_per_network_burst_electrodes_number_mean: CCTE's Neural Acute Assay for Mean Number of Electrodes in a Network Burst, Shafer Lab (AID 2284021);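 also: curves fitted for decreases only so hits reduce electrodes per burst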
In short: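 Rat primary cortical neurons on 48-well MEAs, DIV 13 or 15, were treated at 0.03-40 uM. Spikes were detected at 8x rms noise and recorded at 37 C. The mean electrodes per network burst in a 40 min exposure recording was expressed as percent change from a 40 min baseline.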

[10] = CCTE_Shafer_MEA_acute_network_burst_percentage: CCTE's Neural Acute Assay for Percentage of Network Bursts, Shafer Lab (AID 2284022);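 also: curves fitted for loss so actives lower network burst percentage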
In short: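 Rat primary cortical neuron networks on 48-well MEA plates, DIV 13 or 15, treated acutely with compound (0.03-40 uM, at least three wells). Percent of spikes within network bursts compared between 40-min recordings before and during exposure at 37 C, expressed as percent change.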

[11] = CCTE_Shafer_MEA_acute_cross_correlation_HWHM: CCTE's Neural Acute Assay for Cross Correlation at Half Width at Half Maximum, Shafer Lab (AID 2284026);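 also: spontaneous network firing of rat primary cortical neurons on multiwell microelectrode arrays; percent change per well from pre-dose baseline in spike cross-correlogram half width; hits are a decrease in cross-correlogram half width relative to DMSO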
In short: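 Rat primary cortical neurons on 48-well MEA plates; 40-min baseline and 40-min post-exposure recordings at 37 C on DIV 13 or 15, compounds 0.03-40 uM. Spikes detected at 8x rms noise; percent change in cross-correlogram HWHM per well vs baseline.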

[12] = CCTE_Shafer_MEA_dev_firing_rate_mean: CCTE's Neural Network Formation Assay for Mean Firing Rate, Shafer Lab (AID 2284031);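 also: curve fitted for loss of firing so AC50 reflects decreased mean firing rate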
In short: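 Extracellular spike frequency, AUC over DIV 5–12 recordings, in rat cortical neuron MEA cultures dosed from plating; loss direction vs DMSO.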

[13] = CCTE_Shafer_MEA_dev_per_burst_spike_percent: CCTE's Neural Network Formation Assay for Percent of Spikes in a Burst, Shafer Lab (AID 2284032);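 also: fitted as a decrease in burst spike percentage below DMSO baseline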
In short: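 Value is trapezoidal AUC over recordings on days 5, 7, 9 and 12 of the well-mean fraction of spikes falling in single-electrode bursts; rat cortical cultures exposed continuously from plating, treatment renewed DIV 5 and 9, fitted downward against DMSO.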

[14] = CCTE_Shafer_MEA_dev_active_electrodes_number: CCTE's Neural Network Formation Assay for Number of Active Electrodes, Shafer Lab (AID 2284040; active = hit-call score of the fitted dose curve at least 0.9, where 1 is the maximum;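 also: potency for loss of active electrodes versus DMSO so lower counts are hits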)
In short: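 Developing rat cortical networks on MEAs, exposed DIV 0–12. Value is the AUC of active-electrode counts (≥5 spikes/min) from days 5, 7, 9, 12, relative to DMSO.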

[15] = CCTE_Shafer_MEA_dev_burst_rate: CCTE's Neural Network Formation Assay for Burst Rate, Shafer Lab (AID 2284042)
In short: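 Exposure ran continuously over 12 days of network development in rat cortical cultures, with compound refreshed during full media changes on DIV 5 and 9. Single-electrode bursts per recording time, well-mean over active electrodes, trapezoidal AUC across days 5–12, fitted downward relative to DMSO.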

[16] = CCTE_Shafer_MEA_dev_per_burst_interspike_interval: CCTE's Neural Network Formation Assay for Burst Interspike Interval, Shafer Lab (AID 2284044)
In short: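 Primary rat cortical neurons on 48-well MEA plates, exposed from day 0 through day 12, treatment renewed at DIV 5 and 9. Within-burst interspike interval recorded days 5, 7, 9, 12, well-averaged, summarised as AUC; negative fit versus DMSO.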

[17] = CCTE_Shafer_MEA_dev_burst_duration_mean: CCTE's Neural Network Formation Assay for Mean Burst Duration, Shafer Lab (AID 2284045)
In short: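 Network-formation assay in primary rat cortical neurons; treatment spans twelve days of development. Mean burst duration per well is integrated by trapezoidal AUC and fitted in the loss-of-signal direction against DMSO baseline.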

[18] = CCTE_Shafer_MEA_dev_interburst_interval_mean: CCTE's Neural Network Formation Assay for Mean Interburst Interval, Shafer Lab (AID 2284046);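 also: well-mean interburst interval of bursting electrodes as AUC over four recording days; curve fitted for decrease in interburst interval relative to DMSO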
In short: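 Primary rat cortical neurons on PEI-coated 48-well MEA plates (laminin added with cells at plating) (16 electrodes/well), exposed from plating day 0 with renewal at DIV 5 and 9. Mean inter-burst interval averaged over bursting electrodes, AUC across days 5, 7, 9, 12; DMSO baseline.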

[19] = CCTE_Shafer_MEA_dev_inter_network_spike_interval_mean: CCTE's Neural Network Formation Assay for Mean Inter-network Spike Interval, Shafer Lab (AID 2284047)
In short: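 Mean time between consecutive network-spike peaks, recorded extracellularly (adaptive spike detection) on DIV 5, 7, 9 and 12, summarized as trapezoidal AUC. Rat cortical cultures on MEAs dosed continuously days 0–12, re-dosed at feeds; loss-of-signal fit relative to DMSO.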

[20] = CCTE_Shafer_MEA_dev_network_spike_number: CCTE's Neural Network Formation Assay for Number of Network Spikes, Shafer Lab (AID 2284048);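 also: synchronized bursts across electrodes counted on days 5 7 9 12 and integrated as AUC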
In short: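 Extracellular recordings from 16-electrode wells track network formation in rat cortical cultures under continuous treatment from plating. The endpoint is network spike number, expressed as AUC across DIV 5–12 relative to DMSO vehicle.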

[21] = CCTE_Shafer_MEA_dev_spike_duration_mean: CCTE's Neural Network Formation Assay for Mean Spike Duration, Shafer Lab (AID 2284051);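 also: mean network spike duration pooled as area under curve over DIV 5 to 12 recordings; potency for a decrease in mean network spike duration versus DMSO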
In short: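 Spontaneous activity was recorded on days 5, 7, 9 and 12 from rat cortical cultures grown on microelectrode arrays and dosed continuously from day 0, with media and compound renewed after the DIV 5 and 9 recordings. Network-spike duration was collapsed by area under the curve.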

[22] = CCTE_Shafer_MEA_dev_network_spike_duration_std: CCTE's Neural Network Formation Assay for Standard Deviation of Network Spike Duration, Shafer Lab (AID 2284052);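 also: hits are decreases in network spike duration SD versus DMSO vehicle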
In short: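 Network spike duration variability was collapsed across recordings on days 5, 7, 9 and 12 by trapezoidal area-under-curve and fitted downward against DMSO. Cultures were rat cortical neurons on PEI-coated MEA plates, dosed continuously from plating, refed with compound DIV 5/9.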

[23] = CCTE_Shafer_MEA_dev_per_network_spike_spike_number_mean: CCTE's Neural Network Formation Assay for Mean Number of Spikes in a Network Spike, Shafer Lab (AID 2284053)
In short: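 Mean spike count within each network spike, taken in a 0.05 s window at its peak, was recorded on days 5, 7, 9 and 12 and integrated as trapezoidal area under the curve. Rat cortical cultures on MEA plates received continuous compound from day 0, refreshed at medium changes on DIV 5 and 9.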

[24] = CCTE_Shafer_MEA_dev_per_network_spike_spike_percent: CCTE's Neural Network Formation Assay for Percent of Spikes in a Network Spike, Shafer Lab (AID 2284054)
In short: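 Developing networks of rat cortical neurons are dosed at day 0 and recorded extracellularly four times up to day 12. The endpoint is the area under the curve of percent spikes in network spikes, fitted in the negative direction relative to DMSO.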

[25] = CCTE_Shafer_MEA_dev_LDH: CCTE's Lactate Dehydrogenase Assay for Cytotoxicity in the Neural Network Formation Assay, Shafer Lab (AID 2284068; active = hit-call score of the fitted dose curve at least 0.9, where 1 is the maximum;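 also: exposure for twelve days from plating with re-dosing on DIV 5 and 9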)
In short: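 Primary rat cortical neurons were cultured on PEI-coated MEA plates and exposed from plating through day 12, with compound renewed at medium changes on DIV 5 and 9. LDH activity was read spectrophotometrically; loss of signal versus DMSO indicates reduced viability.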

[26] = CCTE_Shafer_MEA_dev_AB: CCTE's Alamar Blue Assay for Cytotoxicity in the Neural Network Formation Assay, Shafer Lab (AID 2284083; active = hit-call score of the fitted dose curve at least 0.9, where 1 is the maximum;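 also: resazurin reduction fluorescence as viability of cultured neurons; twelve days of exposure from plating with re-dosing on DIV 5 and 9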)
In short: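 Resazurin fluorescence, relative to DMSO, gauges viability after twelve days of exposure that began at plating of rat cortical neurons (1.5 x 10^5 cells/well, 48-well MEA); treatment renewed with full medium exchange on DIV 5 and 9.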

[27] = CCTE_Shafer_MEA_acute_LDH: CCTE's Lactate Dehydrogenase Assay for Cytotoxicity in the Neural Acute Assay, Shafer Lab (AID 2284086; active = hit-call score of the fitted dose curve at least 0.9, where 1 is the maximum;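 also: active means LDH release rises above DMSO vehicle level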)
In short: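 Cytotoxicity readout: spectrophotometric LDH activity in supernatant of rat primary cortical neurons, post-plating day 13 or 15, sampled after 40 min compound exposure; signal gain relative to DMSO baseline.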

Measured: AC50

CC1(C)[C@@H](C=C(Cl)Cl)[C@@H]1C(=O)O[C@@H](C#N)c1ccc(F)c(Oc2ccccc2)c1
inactive: [3] | [4] | [11] | [15] | [16] | [17] | [18] | [19] | [20] | [22] | [25] | [26] | [27]
active: [1] 2960 nM | [2] 2970 nM | [5] 842 nM | [6] 2350 nM | [7] 1950 nM | [8] 534 nM | [9] 1680 nM | [10] 1320 nM | [12] 5760 nM | [13] 15000 nM | [14] 10200 nM | [21] 6210 nM | [23] 5820 nM | [24] 15000 nM
